Rows were chosen to be rich in hits. Some 2.4% of all compounds tested hit in one or more screens of this group.
PfM18AAP inh-1: blocks P. falciparum M18 aspartyl aminopeptidase | recombinant PfM18AAP, H-Glu-NHMec fluorogenic cleavage | inhibition, % at 7.35 µM | 290,000 tested, 1.2% active;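 active = inhibition above the campaign mean inhibition over all tested compounds plus 3 SD, cut at about 28% in these data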;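 also: 0% = plate median of test compound wells and 100% = 2 mM ZnCl2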
Yeast superoxide: yeast age-related superoxide inhibition as caloric restriction mimetic | S. cerevisiae aged cells, superoxide DHE fluorescence; hits give low values | superoxide response (% of plate mean), % at 10 µM | 330,000 tested, 0.18% active | AID 2690;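 active = superoxide response under a set limit, about three screen SD below normal, cut at about 65% in these data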;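 also: yeast aged for seven days with compound at 30 °C before DHE staining; 100% = average MFI of all compound-treated wells on the plate with controls excluded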
PfGluPho inh: PfG6PD (Plasmodium falciparum) enzyme inhibition. PfGluPho enzyme, NADPH resazurin-diaphorase fluorescence. 350,000 tested, 0.78% active. inhibition, % at 20 µM;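 active = inhibition reaching at least a set limit at 20 µM in the primary screen, cut at about 59% in these data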;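 also: 0% = DMSO wells with substrate and 100% = DMSO wells lacking glucose-6-phosphate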
A3G deaminase: blocks human APOBEC3G single-stranded DNA deamination; Q9HC16; recombinant A3G, ssDNA deamination FAM/TAMRA fluorescence; inhibition, % at 20 µM; 330,000 tested, 0.28% active; AID 493012;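 active = inhibition of at least 40% at 20 µM, with no more than 30% in the related APOBEC3A deaminase screen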;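 also: plate controls were DMSO wells with A3G for no effect and wells lacking A3G enzyme for full effect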
Target sequence (Q9HC16 whole entry, looked up): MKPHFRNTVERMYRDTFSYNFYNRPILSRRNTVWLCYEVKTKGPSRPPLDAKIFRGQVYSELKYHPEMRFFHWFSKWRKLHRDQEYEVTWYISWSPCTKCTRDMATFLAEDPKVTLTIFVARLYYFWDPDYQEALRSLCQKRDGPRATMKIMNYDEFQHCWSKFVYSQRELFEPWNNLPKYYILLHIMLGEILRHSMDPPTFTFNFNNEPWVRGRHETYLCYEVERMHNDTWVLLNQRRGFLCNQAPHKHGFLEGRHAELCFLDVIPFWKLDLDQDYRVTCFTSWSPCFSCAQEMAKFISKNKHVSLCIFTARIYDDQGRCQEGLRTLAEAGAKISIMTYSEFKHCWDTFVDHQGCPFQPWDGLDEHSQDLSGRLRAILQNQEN
A3A deaminase: inhibitors of human APOBEC3A DNA deaminase | P31941 | inhibition, % at 20 µM | 330,000 tested, 0.41% active | recombinant A3A, FAM/TAMRA ssDNA deamination fluorescence;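 active = at least 40% inhibition at 20 µM here, with at most 30% in a related deaminase screen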;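 also: plate controls were A3A with DMSO for no effect and wells lacking A3A enzyme for full effect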
PfM18AAP inh-2: confirmation of Plasmodium falciparum M18 aspartyl aminopeptidase inhibitors; shares compounds with PfM18AAP inh-1; recombinant PfM18AAP, H-Glu-NHMec fluorogenic cleavage; inhibition, % at 7.35 µM; 2,400 tested, 28% active;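 active = mean inhibition over replicate wells above the hit cutoff set for the earlier primary screen, cut at about 29% in these data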;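 also: 0% = median of test compound wells and 100% = 2 mM ZnCl2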
CTSL1 counter: counter-screen for PFM18AAP inhibitors: confirmation of human cathepsin L inhibitors | inhibition, % at 5.96 µM | AID 2178 | purified cathepsin L1, Z-Leu-Arg-MCA fluorescence | shares compounds with PfM18AAP inh-1 | 2,400 tested, under 10 active;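 active = average inhibition across replicates above the hit cutoff set in the earlier primary screen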;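 also: 0% = median of test compound wells and 100% = Z-Phe-Ala-diazomethylketone 1 µM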
Target sequence (P07711 whole entry, looked up): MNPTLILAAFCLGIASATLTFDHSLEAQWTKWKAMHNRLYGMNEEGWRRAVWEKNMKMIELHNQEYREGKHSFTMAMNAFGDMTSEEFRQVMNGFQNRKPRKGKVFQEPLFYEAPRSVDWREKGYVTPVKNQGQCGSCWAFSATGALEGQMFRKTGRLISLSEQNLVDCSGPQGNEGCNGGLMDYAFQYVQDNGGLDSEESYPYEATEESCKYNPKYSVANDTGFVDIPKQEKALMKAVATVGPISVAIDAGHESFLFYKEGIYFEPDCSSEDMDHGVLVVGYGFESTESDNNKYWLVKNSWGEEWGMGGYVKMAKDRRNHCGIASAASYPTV
APOBEC3G confirm: confirmation of human APOBEC3G DNA deaminase inhibitors; shares compounds with A3G deaminase; recombinant A3G ssDNA deaminase, UDG/FAM-TAMRA fluorescence; inhibition, % at 20 µM; 890 tested, 72% active; AID 493152;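 active = inhibition reaching a set limit in any replicate at 20 µM, the limit being 80% of the first screen's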
UDG A3G counter: E. coli UDG inhibition in APOBEC3G counter-screen; shares compounds with A3G deaminase; UDG counterscreen, FAM/TAMRA oligo fluorescence; inhibition, % at 20 µM; 710 tested, under 10 active; AID 504715;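 active = compounds giving 40% or more inhibition at 20 µM in any one of the three replicates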;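 also: plate controls were DMSO wells with UDG and oligo for no effect and DMSO wells lacking both for full effect; inhibitors lower the FAM signal released by uracil excision and alkaline cleavage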
PfG6PD confirm: confirmation of Plasmodium falciparum G6PD inhibitors; 2,400 tested, 34% active; shares compounds with PfGluPho inh; inhibition, % at 20 µM; recombinant PfGluPho, NADPH-diaphorase-resazurin fluorescence; AID 504753;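 active = inhibition of at least 50% at 20 µM in any single replicate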;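 also: 0% = DMSO with substrate and 100% = DMSO lacking glucose-6-phosphate substrate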
Diaph ctr 10uM: diaphorase inhibition or oxidation at 10 uM NADPH; shares compounds with PfGluPho inh; diaphorase-coupled resazurin reduction, fluorescence, NADPH 10 uM; inhibition, % at 20 µM; 820 tested, 39% active;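 active = average inhibition reaching 50% or more with the compound at 20 µM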;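 also: resorufin red fluorescence formed as diaphorase reduces resazurin using NADPH; 0% = DMSO with enzyme and 100% = DMSO without enzyme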
Diaph ctr 30uM: counter-screen for P. falciparum G6PD inhibitors: diaphorase inhibitors, oxidizers. 820 tested, 29% active. Diaphorase/resazurin coupled assay, resorufin fluorescence, 30 uM NADPH. inhibition, % at 20 µM. shares compounds with PfGluPho inh;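 active = inhibition averaging 50% or more, tested at 20 µM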;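 also: 0% = DMSO with enzyme and 100% = DMSO wells lacking diaphorase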
* hit, by the source's call.

Results for CCOc1ccc(N(CC(=O)N2CCN(c3ccc(F)cc3)CC2)S(=O)(=O)c2c(C)noc2C)cc1 ?
PfM18AAP inh-1: 3; Yeast superoxide: 102; PfGluPho inh: -1; A3G deaminase: 1; A3A deaminase: 3

Results for Oc1ccc(N2CCN(Cc3cc4c(cc3Br)OCCO4)CC2)cc1 ?
PfM18AAP inh-1: 39*; Yeast superoxide: 98; PfGluPho inh: 74*; A3G deaminase: 17; A3A deaminase: 19; PfM18AAP inh-2: -13; CTSL1 counter: -1; PfG6PD confirm: 6

How did CC(C)(C)S(=O)(=O)N1C[C@H]2CC/C=C\C/C=C\2[C@@H]1CCO do in these assays?
PfGluPho inh: 4

Results for O=C(CCC(=O)OCC(=O)c1cccc([N+](=O)[O-])c1)NC1CCCCC1 ?
PfM18AAP inh-1: -5; Yeast superoxide: 112; PfGluPho inh: 1; A3G deaminase: 0; A3A deaminase: 2

How did COc1cc(/C=C/C(=O)Nc2nnc(CC(C)(C)C)s2)cc(OC)c1OC do in these assays?
PfM18AAP inh-1: 34*; Yeast superoxide: 94; PfGluPho inh: 59*; A3G deaminase: 35; A3A deaminase: 3; PfM18AAP inh-2: -8; CTSL1 counter: 2; PfG6PD confirm: 35

How did CCOc1ccc(C(=S)NC2CCCCC2)cc1OCC do in these assays?
PfM18AAP inh-1: 37*; Yeast superoxide: 101; PfGluPho inh: 65*; A3G deaminase: 56*; A3A deaminase: -1; PfM18AAP inh-2: 18; CTSL1 counter: -3; APOBEC3G confirm: 49*; UDG A3G counter: -1; PfG6PD confirm: 23

What do the screens show for `Cc1ccc(C)c(NS(=O)(=O)c2c(C)nn(C)c2C)c1`?
PfM18AAP inh-1: 4; Yeast superoxide: 103; PfGluPho inh: 1; A3G deaminase: -1; A3A deaminase: 1

Results for O=C(Cn1sc2ccccc2c1=O)NC12CC3CC(CC(C3)C1)C2 ?
PfM18AAP inh-1: 34*; Yeast superoxide: 100; PfGluPho inh: 125*; A3G deaminase: 78*; A3A deaminase: 0; PfM18AAP inh-2: 21; CTSL1 counter: 1; APOBEC3G confirm: 78*; UDG A3G counter: 1; PfG6PD confirm: 106*; Diaph ctr 10uM: -20; Diaph ctr 30uM: -22

How did O=C(CNC(=O)c1ccccc1)NCC(=O)OCC(=O)c1ccc([N+](=O)[O-])cc1 do in these assays?
PfM18AAP inh-1: 40*; Yeast superoxide: 121; PfGluPho inh: 59*; A3G deaminase: 1; A3A deaminase: -1; PfM18AAP inh-2: -5; CTSL1 counter: 3; PfG6PD confirm: 55*; Diaph ctr 10uM: -18; Diaph ctr 30uM: -16

How did COc1ccc(/C=C/C(=O)C2(O)CCCCC2)cc1OC do in these assays?
PfM18AAP inh-1: 7; Yeast superoxide: 98; PfGluPho inh: -5; A3G deaminase: -2; A3A deaminase: -2

What do the screens show for `O=C1CC(N2CCN(c3ccc(O)cc3)CC2)C(=O)N1c1ccc2c(c1)OCO2` (stereo unspecified)?
PfM18AAP inh-1: 32*; Yeast superoxide: 99; PfGluPho inh: 60*; A3G deaminase: 13; A3A deaminase: -4; PfM18AAP inh-2: -16; CTSL1 counter: 0; PfG6PD confirm: 29

What do the screens show for `O=C(O)COc1ccccc1/C=N/NC(=O)C(O)c1ccccc1` (stereo unspecified)?
PfM18AAP inh-1: 1; Yeast superoxide: 99; PfGluPho inh: -3; A3G deaminase: -4; A3A deaminase: -5

How did CCOC(=O)c1ccc(S(=O)(=O)Nc2cc(C(=O)O)ccc2Cl)cc1 do in these assays?
PfM18AAP inh-1: 3; Yeast superoxide: 101; PfGluPho inh: 48; A3G deaminase: -5; A3A deaminase: -2; PfG6PD confirm: 29

What do the screens show for `CC(C)C(=O)NNc1nc2ccccc2s1`?
PfM18AAP inh-1: 11; Yeast superoxide: 92; PfGluPho inh: 6; A3G deaminase: -6; A3A deaminase: -3

How did CC(Sc1ccc(S(=O)(=O)N2CCOCC2)cn1)c1ccccc1Cl (stereo unspecified) do in these assays?
Yeast superoxide: 100; PfGluPho inh: 48; A3G deaminase: 1; A3A deaminase: 0; PfG6PD confirm: 4

How did CCN1/C(=C/C=C/C=C/C=C/c2sc3ccccc3[n+]2CC)Sc2ccccc21 do in these assays?
PfM18AAP inh-1: 40*; Yeast superoxide: 102; PfGluPho inh: 64*; A3G deaminase: 14; A3A deaminase: 15; PfM18AAP inh-2: -2; CTSL1 counter: 3; PfG6PD confirm: 96*; Diaph ctr 10uM: 34; Diaph ctr 30uM: 33

How did Cn1c2ccccc2c(=O)c2ccc(NCCc3cccs3)cc21 do in these assays?
Yeast superoxide: 129; PfGluPho inh: 35; A3G deaminase: 22; A3A deaminase: 6

Results for Nn1cnnc1N/N=C/c1ccc(Cl)c([N+](=O)[O-])c1 ?
PfM18AAP inh-1: 57*; Yeast superoxide: 102; PfGluPho inh: 73*; A3G deaminase: -4; A3A deaminase: 0; PfM18AAP inh-2: -41; CTSL1 counter: -4; PfG6PD confirm: 63*; Diaph ctr 10uM: 82*; Diaph ctr 30uM: 74*

What do the screens show for `CC(/C=N/n1c(-c2ccco2)n[nH]c1=S)=C\c1ccco1`?
PfM18AAP inh-1: 32*; Yeast superoxide: 108; PfGluPho inh: 22; A3G deaminase: 62*; A3A deaminase: 17; PfM18AAP inh-2: -27; CTSL1 counter: 2; APOBEC3G confirm: 58*; UDG A3G counter: -3

How did O=C(O)C1C(=O)NCC1c1ccccc1 (stereo unspecified) do in these assays?
PfM18AAP inh-1: -1; Yeast superoxide: 94; PfGluPho inh: 9; A3G deaminase: -2; A3A deaminase: -1

What do the screens show for `Cc1ccc(-n2c(N)c(C(N)=O)sc2=S)c(C)c1`?
PfM18AAP inh-1: 39*; Yeast superoxide: 100; PfGluPho inh: 62*; A3G deaminase: 45*; A3A deaminase: 1; PfM18AAP inh-2: 8; CTSL1 counter: 5; APOBEC3G confirm: 14; PfG6PD confirm: 29

What do the screens show for `COc1ccc(-c2cccc(-c3cc(=O)oc4ccc(C(C)(C)C)cc34)c2)cc1`?
Yeast superoxide: 104; PfGluPho inh: 9; A3G deaminase: -2; A3A deaminase: 2

Results for CCN1/C(=C/C(=O)c2ccco2)Sc2ccccc21 ?
PfM18AAP inh-1: 46*; Yeast superoxide: 102; PfGluPho inh: 77*; A3G deaminase: 0; A3A deaminase: -10; PfM18AAP inh-2: -12; CTSL1 counter: 2; PfG6PD confirm: 34

Bioassay records from PubChem BioAssay.
